ssDAF12 agonist = activates DAF-12 receptor from parasite S. stercoralis. HEK293 ssDAF-12/GRIP1 lit1-tk-luc reporter, luminescence; % of 3 µM dafachronic acid response. activation, % at 6.8 µM. 370,000 tested, 1% active;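 active = activation above the mean over all tested compounds plus 3 SD, cut at about 0.9% in these data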;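 also: 0% = DMSO-only wells and 100% = 3 µM delta7-dafachronic acid wells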
AHR act = activates the human aryl hydrocarbon receptor. AHR-responsive luciferase reporter cells, luminescence. activation, % at 5 µM. P35869. 320,000 tested, 2.5% active; in the data active = activation above about 47%;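 also: 0% = vehicle wells and 100% = reference agonist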
hcDAF12 agonist = activators of H. contortus DAF-12 nuclear receptor | activation, % at 6.8 µM | HEK293 hcDAF-12 lit1-tk-luc reporter, luminescence; 0% DMSO, 100% Δ7-dafachronic acid | 370,000 tested, 1.4% active;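 active = activation above the mean of all tested compounds plus 3 SD, cut at about 5.5% in these data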;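 also: 100% = response to 3 µM Δ7-dafachronic acid high control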
hgDAF12 agonist = hgDAF-12 agonism, primary luciferase screen; HEK293 GAL4-hgDAF12 UAS-luciferase reporter, agonist luminescence; normalized to butyrate control; activation, % at 6.8 µM; 370,000 tested, 1.8% active;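 active = activation above a cutoff set at the mean of all screened compounds plus 3 SD, cut at about 10% in these data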;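 also: 0% = DMSO wells and 100% = sodium butyrate wells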
DAX1 inh-1 = NR0B1 (DAX1) inhibition; P51843; HEK293 Gal4-DAX1 luciferase reporter, luminescence; inhibition, % at 6.75 µM; 340,000 tested, 0.99% active; AID 504766;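 active = inhibition above the mean over all tested compounds plus 3 SD, cut at about 4.2% in these data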;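 also: 0% = DAX1-transfected cells with DMSO and 100% = empty-vector control cells with DMSO; inhibition shows as a rise in luminescence from relieved DAX1 repression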
Target sequence (P51843 207-470 limits assumed): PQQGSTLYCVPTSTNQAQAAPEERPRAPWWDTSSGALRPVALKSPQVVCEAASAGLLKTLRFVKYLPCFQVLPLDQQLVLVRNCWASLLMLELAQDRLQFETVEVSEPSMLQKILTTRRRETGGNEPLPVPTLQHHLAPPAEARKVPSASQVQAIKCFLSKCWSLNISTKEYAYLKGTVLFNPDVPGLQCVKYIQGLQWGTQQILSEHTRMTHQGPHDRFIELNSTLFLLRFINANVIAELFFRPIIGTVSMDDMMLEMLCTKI
DAX1 inh-2 = blocks DAX1 repression of SF-1 activated StAR promoter; inhibition, % at 6.8 µM; HEK293T StAR-luciferase reporter, SF-1/DAX-1 repression relief; 370,000 tested, 1.1% active; AID 652010;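 active = inhibition above the mean over all tested compounds plus 3 SD, cut at about 3.6% in these data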;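 also: 0% = DAX-1 cells with DMSO and 100% = cells lacking DAX-1 with DMSO; higher inhibition means more luminescence from relief of DAX-1 repression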
AHR act cf = confirmation of human aryl hydrocarbon receptor activators. shares compounds with AHR act. human cells, AHR-responsive luciferase reporter, luminescence. activation, % at 9 µM. 2,300 tested, 87% active; in the data active = activation above about 49%;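 also: HepG2 hepatoma cells carrying a DRE-driven firefly luciferase reporter; 0% = vehicle wells and 100% = reference agonist wells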
PXR act counter = activates human PXR in AHR activator counter-screen | shares compounds with AHR act | cell-based PXR reporter, luciferase luminescence | activation, % at 11.6 µM | 2,300 tested, 88% active; in the data active = activation above about 11%;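 also: human hepatoma DPX-2 cells expressing full-length human PXR; 0% = DMSO and 100% = reference agonist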
* = called active by the depositor. Most compounds without a hit are left out; they make up all but 5.7% or so of the library.

What do the screens show for `CC(=O)c1c(C)[nH]c(C(=O)Nc2cccc(S(=O)(=O)N3CCOCC3)c2)c1C`?
ssDAF12 agonist: -1; AHR act: 100*; hcDAF12 agonist: 0; hgDAF12 agonist: -2; DAX1 inh-1: 1; DAX1 inh-2: 1; AHR act cf: 78*; PXR act counter: 34*

How did NNC(=O)CS(=O)(=O)CS(=O)(=O)CC(=O)NN do in these assays?
ssDAF12 agonist: 0; AHR act: 0; hcDAF12 agonist: -1; hgDAF12 agonist: -2; DAX1 inh-1: -1; DAX1 inh-2: 0

Results for NS(=O)(=O)c1ccc(-n2ncc3c(=O)[nH]c(SCC(=O)Nc4nccs4)nc32)cc1 ?
ssDAF12 agonist: -1; AHR act: 3; hcDAF12 agonist: 1; hgDAF12 agonist: -4; DAX1 inh-1: 2; DAX1 inh-2: 1

Results for Cc1ccc(C)c(C(=O)CN2C(=O)NC3(CCC(C)CC3)C2=O)c1 (centres undefined) ?
ssDAF12 agonist: -1; AHR act: 3; hcDAF12 agonist: -1; hgDAF12 agonist: -1; DAX1 inh-1: 0; DAX1 inh-2: 0

Results for C/C(=N\OC(=O)NC(C)C)c1sc(-c2ccccc2)nc1C ?
ssDAF12 agonist: -1; AHR act: -9; hcDAF12 agonist: 0; hgDAF12 agonist: 8; DAX1 inh-1: 4; DAX1 inh-2: 0

Results for NC(=O)c1cccc2c3c([nH]c12)CCCC3 ?
AHR act: -3; DAX1 inh-1: -1

What do the screens show for `CC(=O)c1c(C)[nH]c(C(=O)Nc2ccc(Cl)c(S(=O)(=O)N(C)C)c2)c1C`?
ssDAF12 agonist: -1; AHR act: 81*; hcDAF12 agonist: 2; hgDAF12 agonist: 6; DAX1 inh-1: 10.0*; DAX1 inh-2: 2; AHR act cf: 83*; PXR act counter: 53*

How did O=C(CC(=O)c1ccccc1O)c1cccc(F)c1 do in these assays?
AHR act: 11; DAX1 inh-1: 0

How did CCNC(=O)O/N=C(\C)c1sc(-c2ccc(Cl)cc2)nc1C do in these assays?
ssDAF12 agonist: 0; AHR act: 135*; hcDAF12 agonist: 5; hgDAF12 agonist: 11*; DAX1 inh-1: 2; DAX1 inh-2: 2; AHR act cf: 135*; PXR act counter: 17*

What do the screens show for `Cc1ccc2c(N)c(C#N)sc2n1`?
ssDAF12 agonist: 0; AHR act: 3; hcDAF12 agonist: 0; hgDAF12 agonist: 3; DAX1 inh-1: 0; DAX1 inh-2: 0

Results for Cc1ccsc1C1CC(=O)Nc2ccccc2S1 (centres undefined) ?
ssDAF12 agonist: -1; AHR act: 88*; hcDAF12 agonist: 1; hgDAF12 agonist: 0; DAX1 inh-1: -2; DAX1 inh-2: 0; AHR act cf: 112*; PXR act counter: 39*

Results for CCOc1ccc(Nc2nc3ccccc3n3nnnc23)cc1 ?
ssDAF12 agonist: -1; AHR act: 132*; hcDAF12 agonist: 2; hgDAF12 agonist: 4; DAX1 inh-1: 0; DAX1 inh-2: 2; AHR act cf: 85*; PXR act counter: 16*

Results for O=C(OCc1csc(-c2ccccc2)n1)c1cccs1 ?
ssDAF12 agonist: -1; AHR act: 9; hcDAF12 agonist: 2; hgDAF12 agonist: 4; DAX1 inh-1: 1; DAX1 inh-2: 1

How did COc1ccc(OC)c(-c2csc(NC(=O)COC(=O)c3ccc(NC(=O)CC#N)cc3)n2)c1 do in these assays?
AHR act: 80*; DAX1 inh-1: 0; AHR act cf: 27; PXR act counter: 9

Results for CC(=O)Nc1ccc(NC(=O)CSc2ncc(C(=O)Nc3ccc(F)cc3)c(=O)n2C)cc1 ?
ssDAF12 agonist: 0; AHR act: 98*; hcDAF12 agonist: 2; hgDAF12 agonist: 4; DAX1 inh-1: 1; DAX1 inh-2: 1; AHR act cf: 127*; PXR act counter: 21*

What do the screens show for `O=C(N/N=C/c1cccc(O)c1)N/N=C/c1cccc(O)c1`?
ssDAF12 agonist: -1; AHR act: 8; hcDAF12 agonist: 3; hgDAF12 agonist: 0; DAX1 inh-1: 0; DAX1 inh-2: 0

Results for O=C(Nc1ccc(Cl)cc1)c1ccc(S(=O)(=O)N2CCOCC2)cc1 ?
ssDAF12 agonist: -1; AHR act: 80*; hcDAF12 agonist: -1; hgDAF12 agonist: -2; DAX1 inh-1: -2; DAX1 inh-2: 0; AHR act cf: 86*; PXR act counter: 17*

What do the screens show for `CC1CCN(C(=O)c2cc(-c3ccco3)on2)CC1`?
ssDAF12 agonist: 0; AHR act: 97*; hcDAF12 agonist: 4; hgDAF12 agonist: 8; DAX1 inh-1: 0; DAX1 inh-2: 1; AHR act cf: 128*; PXR act counter: 31*

What do the screens show for `Cc1ccc(-c2nc3ncccc3o2)cc1NC(=O)C(C)(C)C`?
ssDAF12 agonist: 0; AHR act: 91*; hcDAF12 agonist: -1; hgDAF12 agonist: -2; DAX1 inh-1: 0; DAX1 inh-2: 0; AHR act cf: 91*; PXR act counter: 32*

What do the screens show for `CC(C)n1cnc2c(Nc3ccc(F)c(Cl)c3)nc(NCCO)nc21`?
ssDAF12 agonist: -1; AHR act: 93*; hcDAF12 agonist: -1; hgDAF12 agonist: 0; DAX1 inh-1: -1; DAX1 inh-2: -1; AHR act cf: 69*; PXR act counter: 135*

Results for C/C(=N\OC(=O)NC(C)C)c1sc(-c2ccc(Cl)cc2)nc1C ?
ssDAF12 agonist: -1; AHR act: 109*; hcDAF12 agonist: 1; hgDAF12 agonist: 5; DAX1 inh-1: 0; DAX1 inh-2: 1; AHR act cf: 104*; PXR act counter: 17*

Results for C=CCNc1nc(=S)[nH]c2cc(OC)c(OC)cc12 ?
ssDAF12 agonist: -1; AHR act: 104*; hcDAF12 agonist: 0; hgDAF12 agonist: -3; DAX1 inh-1: -1; DAX1 inh-2: 0; AHR act cf: 75*; PXR act counter: 13*

What do the screens show for `N#Cc1c(NC(=O)C2CC(c3ccccc3Cl)=NO2)sc2c1CCC2` (centres undefined)?
ssDAF12 agonist: -1; AHR act: -1; hcDAF12 agonist: 0; hgDAF12 agonist: 1; DAX1 inh-1: 0; DAX1 inh-2: -1
